Screening results from PubChem BioAssay.
Shown are actives, neighbours in structure and some others; about 12% of the full set was active somewhere.
BAZ2B inh – qHTS Assay for Inhibitors of BAZ2B; Bromodomain adjacent to zinc finger domain protein 2B (Homo sapiens), Q9UIF8; AlphaScreen BAZ2B-H3K14Ac peptide displacement; Potency, µM (doses to about 114 µM), inactives show top-dose activity change, negative = inhibition, most hits filed as inhibitors; 4.4% of 360,000 active; AID 504333, 2011; also: % is scaled to controls: 0 for no effect and ±100 for the full control effect; nearly all actives have a fitted effect of over 60% in size
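Complex of BAZ2B and biotin-H3K14Ac (50 nM apiece) forms over 30 min at RT, then faces library compounds up to 110 uM for another 30 min; AlphaScreen beads added, 20 min dark incubation, luminescence read.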
JMJD2A Tudor – qHTS Assay for Inhibitors of JMJD2A-Tudor Domain; 4.4% of 390,000 active; AID 504339, 2011; Lysine-specific demethylase 4A (Homo sapiens), O75164; AlphaScreen JMJD2A-Tudor / H3K4me3 peptide binding; Potency, µM (highest dose often 114 µM), for the others: at the highest dose activity change, negative = inhibition, actives largely listed as inhibitors; also: % is scaled to controls: 0 for no effect and ±100 for the full control effect; nearly all actives have a fitted effect of over 50% in size
L3MBTL1 block – qHTS Assay for the Inhibitors of L3MBTL1; AlphaScreen L3MBTL1–H3K9me1 peptide binding; Potency, µM (top dose mostly 57.1 µM), for the others: top-dose activity, negative = inhibition, usual class: inhibitors; 0.66% of 230,000 active; AID 485360, 2010; also: % is scaled to controls: 0 for no effect and ±100 for the full control effect; nearly all actives have a fitted effect of over 60% in size
Target sequence (Q9Y468 whole entry, looked up): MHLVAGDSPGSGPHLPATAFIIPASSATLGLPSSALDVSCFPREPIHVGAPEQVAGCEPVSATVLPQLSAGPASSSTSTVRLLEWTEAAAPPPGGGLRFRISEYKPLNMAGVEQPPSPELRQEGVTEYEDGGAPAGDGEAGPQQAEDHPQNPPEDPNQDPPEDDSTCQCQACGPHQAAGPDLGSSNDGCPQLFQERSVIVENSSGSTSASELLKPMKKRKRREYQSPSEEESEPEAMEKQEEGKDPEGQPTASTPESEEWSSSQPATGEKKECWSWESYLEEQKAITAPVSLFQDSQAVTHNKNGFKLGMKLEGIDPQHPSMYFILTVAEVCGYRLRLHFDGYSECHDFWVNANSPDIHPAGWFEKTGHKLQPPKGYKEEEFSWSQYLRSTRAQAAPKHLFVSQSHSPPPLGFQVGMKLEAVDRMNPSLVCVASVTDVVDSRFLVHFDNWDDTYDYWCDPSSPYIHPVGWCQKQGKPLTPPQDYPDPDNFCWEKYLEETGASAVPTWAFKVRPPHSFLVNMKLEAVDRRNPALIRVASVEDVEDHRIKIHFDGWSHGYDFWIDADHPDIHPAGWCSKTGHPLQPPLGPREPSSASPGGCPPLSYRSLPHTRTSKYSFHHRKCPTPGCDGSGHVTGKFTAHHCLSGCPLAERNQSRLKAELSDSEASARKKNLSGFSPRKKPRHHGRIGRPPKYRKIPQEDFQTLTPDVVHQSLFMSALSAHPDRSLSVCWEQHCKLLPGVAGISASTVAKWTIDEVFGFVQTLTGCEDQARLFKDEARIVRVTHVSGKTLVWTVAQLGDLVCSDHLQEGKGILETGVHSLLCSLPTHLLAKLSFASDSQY
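First, the protein-peptide complex forms for 30 min at room temperature (L3MBTL1 50 nM, biotinylated H3K9me1 peptide 75 nM). Next, compounds are pin-transferred and incubated 30 min. Finally, AlphaScreen beads are added and read after 30 min.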
HP1b binding inh – HTS for Inhibitors of HP1-beta Chromodomain Interactions with Methylated Histone Tails | Potency, µM (series often up to 114 µM), for the others: at the top dose activity change, negative = inhibition, usual class: inhibitors | AlphaScreen HP1-beta / biotin-H3K9me3 peptide binding | Chromobox protein homolog 1 (Homo sapiens), P83916 | 0.56% of 390,000 active; also: nearly all actives have a fitted effect of over 70% in size
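AlphaScreen: HP1-beta (50 nM) preformed 30 min with biotin-H3(1-18)K9me3 peptide (50 nM) in PBS pH 7.4, 0.01% Tween-20. Compound added for 30 min at RT, then streptavidin donor/nickel chelate acceptor beads (10 ug/mL) for 30 min.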
Sfp inh – qHTS Assay for Inhibitors of Bacillus subtilis Sfp phosphopantetheinyl transferase (PPTase); 3.5% of 310,000 active; 4'-phosphopantetheinyl transferase ffp (Bacillus subtilis), Q9F4F7; Potency, µM, without a hit: largest response in the series, negative = inhibition, actives largely listed as inhibitors; Biochemical Sfp PPTase activity, qHTS;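 also: the enzyme is Sfp with the accession as filed and its product quenches rhodamine fluorescence; 0% = enzyme reaction without inhibitor and -100% = no enzyme wells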
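Fluorescence-quenching assay: 15 nM Sfp-PPTase preincubated 15 min at room temperature with compound, then 5 uM rhodamine-CoA and 12.5 uM BHQ-2-labelled YbbR peptide added. Fluorescence (ex 525/em 598 nm) read at start and after 30 min; difference gives rate.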
G9a block – qHTS Assay for Inhibitors of Histone Lysine Methyltransferase G9a; Histone-lysine N-methyltransferase EHMT2 (Homo sapiens), Q96KQ7; G9a H3K9 monomethylation, AlphaScreen, 2 h; Potency, µM (highest dose often 102 µM), inactives show at the highest dose activity, negative = inhibition, most hits filed as inhibitors; 8.8% of 350,000 active; AID 504332, 2011; also: % is scaled to controls: 0 for no effect and ±100 for the full control effect; nearly all actives have a fitted effect of over 75% in size
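Chemiluminescent proximity detection of H3K9 monomethylation, read after 10 min bead incubation in the dark. Reaction: 20 nM G9a, 500 nM biotin-H3K9 peptide, 20 uM SAM cofactor, 2 h, room temperature, following 15 min enzyme-compound preincubation.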
Starred values were filed as active, the others as inactive; u = inconclusive; x = not tested or not shown; ! = not active in a repeat; [ ] = dose if it differs, or a comment. Calls follow the shape of the dose curve; as a rule, active = well fitted curve in the direction sought with a large enough effect; inconclusive = small, poorly fitted or top-dose-only effect, or another doubt; inactive = no such curve, though single readings can be large; an effect the other way counts as inactive or inconclusive. Potency is read from the fitted curve at half-maximal effect.

SMILES	BAZ2B inh	JMJD2A Tudor	L3MBTL1 block	HP1b binding inh	Sfp inh	G9a block
OCc1ccccc1NC(=S)Nc1cccnc1	-6%	-4%	x	13%	11%	-6%
Cc1c(C#N)c(O)[nH]c(=O)c1N=Nc1ccc(S(N)(=O)=O)cc1	-12%	u	x	u	8%	79µM*
CCCN(C(=O)Cn1nc(C)c([N+](=O)[O-])c1C)c1c(N)n(Cc2ccccc2)c(=O)[nH]c1=O	9%	-3%	-1%	21%	x	45µM*
CN(C)S(=O)(=O)c1ccc2c(c1)N(CC(=O)N1CCN(c3cccc(Cl)c3)CC1)CCS2	-2%	-20%	x	18%[57 µM]	x	-4%[59 µM]
COc1cccc(C2=CC(c3ccccc3)n3nnnc3N2)c1 (configuration not stated)	3%	-15%	25%	28%	45µM*	40µM*
COC(=O)Nc1ccc(S(=O)(=O)N2CCN(c3ccc(F)cc3)CC2)cc1	11%	-22%[57.1 µM]	-9%[11.4 µM]	18%	-6%	8%[12.7 µM]
NCC(O)COc1cccc2ccccc12 (configuration not stated)	x	x	x	x	22%	26%[59 µM]
CCC(C)c1ccc(NC(=S)Nc2ccc(OC)cc2C)cc1 (configuration not stated)	-5%	-26%	-3%	-22%	-8%	4.5µM*
Cc1ccc(C)c(NNC(N)=S)c1	-16%	-27%	5%	6%	50µM*	35µM*
CCNc1ccccc1CP(=O)(c1ccccc1)c1ccccc1O (configuration not stated)	40µM*	50µM*	x	32µM*	1.4µM*	u
COc1cc(/C=C2/SC(=O)NC2=O)ccc1OC(=O)c1ccco1	-3%	-9%	x	32%	6%	18%
COc1ccc(N2CCC(CNC(=S)Nc3cc(C)ccc3C)C2)cc1 (configuration not stated)	32µM*	40µM*	x	u	-3%	u
Cc1ccc(NC(=O)C2=CN3CCS(=O)(=O)N=C3C=C2)cc1	x	-14%	-3%	35%	x	x
COc1cc(NC(=S)NCCCO)c(OC)cc1Cl	-10%	-1%	3%	27%	u	28µM*
CCCC(=O)N1CCc2cc(OC)c(OC)cc2C1COc1ccc2c(C)cc(=O)oc2c1 (configuration not stated)	4%	1%	x	49%	x	20%[59 µM]
CCN(CC)CCCN1C(=O)C(=O)/C(=C(/O)c2ccc(C)cc2)C1c1ccccn1 (configuration not stated)	u	89µM*	x	-1%	u	14µM*
Cn1c2ccccc2c(=O)c2cc(C#CC3(O)CCCCC3)ccc21	6%	-5%	6%	51%	5%	x
CN(C)C(=O)COc1ccc(S(=O)(=O)c2ccc(OCC(=O)N(C)C)cc2)cc1	-2%	-11%	x	38%	-1%	50µM*
Cc1nc(N2CCCC2)ncc1C(=O)Nc1ccc(F)cc1F	-6%	-4%	x	21%	x	11%[59 µM]
COc1ccc(Cc2nc(=S)[nH][nH]2)cc1Br	u	-18%[57.1 µM]	-3%[11.4 µM]	u	35µM*	-118%
Cc1cccc(C)c1NC(=O)CN1C(=O)S/C(=C\c2cccn2-c2cccc(C(=O)O)c2)C1=O	79µM*	50µM*	-9%	-11%	-17%	u
COc1cc(/C=C(\C#N)c2nc3ccccc3n2C)cc(OC)c1O	-36%	-26%	-13%	2%	6%	22µM*
CCC(CC)=NNc1ccc([N+](=O)[O-])cc1[N+](=O)[O-]	u	-17%	-15%	24%	9%	9%
C#CCn1cc(/C=N/NC(=O)COc2cccc3cccnc23)c2ccccc21	u	u	-1%	13%	-28%	3.2µM*
NCCCC[C@@H]1NC(=O)c2cc([N+](=O)[O-])cc(I)c2SC[C@@H](C(=O)NCC(N)=O)NC(=O)CNC1=O	-9%	-22%	10%	50%	26%	32µM*
SMILES	BAZ2B inh	JMJD2A Tudor	L3MBTL1 block	HP1b binding inh	Sfp inh	G9a block
O=C(COC(=O)CCC(=O)c1ccc(F)cc1)Nc1ccccc1	1%	-9%	0%	26%	17%	22%[0.0925 µM]
C=CCNc1nnc(SC2CC(=O)N(c3ccc(OC)cc3)C2=O)s1 (configuration not stated)	-7%	45µM*	x	-34%	u	8.9µM*
COc1ccc(OC)c(-c2cc(C3CCN(c4ncccc4[N+](=O)[O-])CC3)[nH]n2)c1	13µM*	25µM*	u	u	0%	35µM*
O=C1/C(=C\c2ccc3c(c2)OCO3)CCC/C1=C/c1ccc2c(c1)OCO2	25µM*	u	-28%	-22%	-27%	14µM*
CCOc1cc(C(=S)N2CCOCC2)ccc1OC(=O)c1cccc(C)c1	-36%	u	-9%	-6%	-3%	u
CC1(C)C2([N+](=O)[O-])CN3CC1([N+](=O)[O-])CN(C2)C3c1ccc(O)c(O)c1 (configuration not stated)	-17%	u	x	15%	-6%	22µM*
Cc1ccc(C(=O)NNC(=O)c2ccc3ccccc3c2)cc1	x	-5%	x	32%	x	x
O=C(Nc1ccc2c(c1)OCCO2)C1CCN(S(=O)(=O)c2ccc3c(c2)OCCO3)CC1	1%	-21%	x	4%	6%	4%[59 µM]
Cc1ccc(S(=O)(=O)/N=C2/C=C(C3C(=O)CC(C)(C)CC3=O)C(=O)c3ccccc32)cc1	u	u	x	-36%	u	8.9µM*
COc1ccc(-c2c[n+]3c4n2CCCCC4=C(c2ccccc2)C3)cc1	56µM*	40µM*	-17%	-5%	-28%	14µM*
COc1cc(OC)c(NC(=O)C2CC(=O)N(c3ccc4c(c3)OCCO4)C2)cc1Cl (configuration not stated)	4%	-24%	-4%	-8%	x	45µM*
Cc1cc2nc(N3C(=O)CNC3=S)sc2cc1C	45µM*	-20%	-5%	29%	2%	1%
Cc1ccc(CNS(=O)(=O)c2ccc(CN3C(=O)c4cccnc4C3=O)cc2)o1	79µM*	-11%	x	22%	-15%	-6%[0.0925 µM]
CS(=O)(=O)N1CCC(n2c(C(F)(F)F)nc3cccnc32)CC1	4%	2%	x	40%	x	2%[59 µM]
Cc1ccc(C)n1NC(=O)c1cccs1	-21%	-26%	-3%	-3%	-2%	-15%[12.7 µM]
Cc1ccc2cc3cc(C(=O)NCCCN4CCCCCC4)oc3nc2c1	-6%	-13%	9%	11%	-8%	45µM*
CCOC(=O)c1cc(OC(=O)c2cccc(Cl)c2)n(-c2ccccc2)n1	-21%	u	x	18%	x	-3%[59 µM]
COc1ccc(C)cc1Nc1nc(-c2c[nH]c3ccccc23)cs1	50µM*	u	-10%	-24%[57 µM]	28µM*	3.2µM*
